Like-named read-outs stand apart in the source and are kept apart here. About 3,200 (25%) of roughly 13,000 compounds showed an effect of 50% or more. This is one part of the list.
Tested on: P. falciparum stage V gametocytes
Set-up: BacTiter-Glo ATP luminescence viability of purified stage V gametocytes in 384-well plates, per cent inhibition versus DMSO
Details: 48 h, 5 µM, inhibitor

SMILES	% Inhibition	% Inhibition (% Inhibition)
C/C=C1\CN2CC[C@H]1C[C@H]2[C@H](O)c1ccnc2ccc(OC)cc12 [TCMDC-138074]		4.282%
Cc1[nH]c(C)c(-c2ccc(-c3cccc(C(F)(F)F)c3)nc2)c(=O)c1Br [TCMDC-135911]	22.21%	
COc1cccc2cc(C(=O)N[C@@H](CC(C)C)C(=O)N[C@H](C=NN3CCOC3=O)Cc3ccccc3)oc12 [TCMDC-136074]	-0.683%	
Cc1cc(NCC2CCN(CC3CCCCC3)C2)nc(Nc2ccc(Br)cc2)n1 (centres unmarked) [TCMDC-137024]	-11.33%	
Cc1cccc2nc(-c3ccc(-c4ccc(CNCCCN5CCCC5=O)cc4)s3)[nH]c12.O=C(O)C(F)(F)F [TCMDC-132755]	11.61%	
C(=C(c1cccs1)c1cccs1)c1ccc(CNC2CCN(Cc3ccccc3)CC2)cc1 [TCMDC-138647]	92.91%	
C=Cc1ccccc1C1(O)CCN(CCCCNC(=O)c2ccc(-c3ccc(C#N)cc3)cc2)CC1 [TCMDC-135786]	28.95%	
CNC(=O)c1cnc(Nc2ccc(N3CCN(C)CC3)cc2)nc1Nc1cccc(OC)c1 [TCMDC-141383]	85.81%	
CC[C@H](C)CNC(=O)c1cncc(-c2ccc(CNCC3CNCCCO3)cc2)c1 (some centres unmarked) [TCMDC-134269]	2.096%	
Cc1ccc(S(=O)(=O)N(CCCNCc2cccc(O)c2)c2ccccc2)cc1 [TCMDC-138022]	66.9%	
Fc1ccc(CNc2ncc(-c3ccsc3)c(-c3nccs3)n2)cc1 [TCMDC-125372]	57.46%	
COc1nc2c(CCN3CC[C@H](NCc4ccc5c(c4)NC(=O)CO5)[C@H](O)C3)c(Cl)cnc2cc1F [TCMDC-135805]	-8.55%	
c1ccc2[nH]c(-c3ccc(-c4ccc(CN5CCCCC5)cc4)cc3)nc2c1 [TCMDC-133906]	32.64%	
CC(CN(C)C)C(=O)Nc1cccc(-c2ccc(-c3nc4ccccc4[nH]3)s2)c1 (centres unmarked) [TCMDC-137102]	-38.48%	
O=C(Nc1ccc2c(c1)OCO2)c1cc(-c2cccnc2)cnc1NCc1ccc2c(c1)OCO2 [TCMDC-136698]	-17.08%	
O=C(Nc1ccc(Cl)cc1)Nc1ccc(-c2csc(-c3nc4ccccc4[nH]3)c2)cc1 [TCMDC-133174]	10.18%	
COCCCNc1nc2cc(OC)c(OC)cc2c2nc(-c3ccccc3)nn12 [TCMDC-124408]	0.2335%	
O=C(NCCc1cccc(F)c1)c1cc(Br)cc(N2CCN(c3ccncc3)CC2)c1 [TCMDC-135145]	3.253%	
CCOc1ccc(Cc2c(C)nc3nc(N)nc(N)c3c2C)cc1 [TCMDC-137655]	8.912%	
N#Cc1cccc(Nc2nccc(NCC(O)c3ccccc3C(F)(F)F)n2)c1 (centres unmarked) [TCMDC-136576]	-28.54%	
O=C(Nc1ccc(Cl)cc1)c1ccc(CN2CCCN(Cc3cccc(Cl)c3)CC2)cc1 [TCMDC-136405]	70.05%	
NC(=NCc1ccccc1Cl)NCCc1c[nH]c2ccccc12 [TCMDC-138012]	-46.58%	
Cc1nc(-c2cccc(C(=O)N(Cc3cncn3Cc3cccc(C(F)(F)F)c3)CC3CC3)c2)cs1 [TCMDC-132462]	-20.16%	
O=C(Nc1ccccc1)N(Cc1ccc(-c2ccc(CNCc3ccc4c(c3)OCO4)cc2)cc1)C1CCN(Cc2ccccc2)CC1 [TCMDC-140604]	20.36%	

SMILES	% Inhibition	% Inhibition (% Inhibition)
CCN(CC)C(=O)C1CCN(C(C(=O)N2CCN(CC(=O)N3CCCC3)CC2)c2cc3ccccc3o2)CC1 (centres unmarked) [TCMDC-141126]	-9.75%	
Cn1c(-c2ccccc2)cc2c3c(=O)cc(C(F)(F)F)[nH]c3ccc21 [TCMDC-123876]	31.04%	
Cc1nc2nc(N)nc(N)c2c(C)c1Cc1ccc(N)cc1 [TCMDC-137633]	-5.029%	
O=C(NC1CCCCC1)N(Cc1cccc(-c2cccc(CNC3CCCC3)c2)c1)C1CCN(Cc2ccccc2)CC1 [TCMDC-140630]	102.1%	
Cc1ccc(NC(=O)c2ccc3ncccc3c2)cc1OC1CCN(C(C)C)C1 (centres unmarked) [TCMDC-133739]	24.97%	
CN(C)CCOc1ccc(-n2c(-c3nonc3N)nc3cncc(-c4ccc(F)cc4)c32)cc1 [TCMDC-134178]	-7.095%	
CCOC(=O)NC1=NC(C)(C)N(OCCCOc2cc(Cl)c(Cl)cc2Cl)C(N)=N1 [TCMDC-131741]	-6.814%	
O=C(/C=C/c1ccc(Cl)c(Cl)c1)NCCCCCN1CCC(NC(=O)Nc2cccc(F)c2)CC1 [TCMDC-135704]	-72.87%	
c1ccc(CN2CCC(NCc3ccccc3-c3ccc(CNCc4ccc5c(c4)OCO5)cc3)CC2)cc1 [TCMDC-140475]	90.32%	
O=C(Nc1ccccc1Cc1ccccc1)c1ccccc1C(F)(F)F [TCMDC-123550]	54.56%	
CC(C)C[C@H](Nc1ccc(C#N)c2ccccc12)C(=O)N[C@@H]1CCCc2ccccc21 [TCMDC-136088]	59.15%	
Cc1ccc(Cn2ncc(N3CCNCC3)c(Cl)c2=O)cc1NC(=O)Nc1ccc(-c2ccccc2)cc1 [TCMDC-141921]	40.54%	
CCOC(=O)C1=C(C)N=c2sc(=Cc3cc(Cl)ccc3O)c(=O)n2C1c1cc(OC)c(OC)cc1Br (centres unmarked) [TCMDC-124116]	34.65%	
COc1ccc(CCn2c(=N)c(C(=O)NCc3ccc(C)cc3)cc3c(=O)n4ccccc4nc32)cc1 [TCMDC-124475]	27.16%	
Cn1nc(C(F)(F)F)cc1-c1ccc(C(=O)Nc2ccc3c(c2)CNCC3(C)C)s1 [TCMDC-141916]	39.68%	
COc1nc2c(CCN3CC[C@H](NCc4cc(C#N)c5c(c4)CCO5)[C@H](O)C3)ccnc2cc1F [TCMDC-135969]	-20.52%	
O=C1CSc2ccc(CNC3CCN(CCc4c(Cl)cnc5ccc(Cl)cc45)CC3)nc2N1 [TCMDC-141959]	32.4%	
Cc1ccoc1C(=O)Nc1cccc(-c2cccc(-c3nc4c(C)cccc4[nH]3)c2)c1 [TCMDC-136836]	81.69%	
COc1ccc(CNC2Cc3ccccc3C2)cc1-c1ccc(S(=O)(=O)NCCN2CCCC2)cc1 [TCMDC-132248]	107.9%	
Cc1cccc2[nH]c(-c3cccc(-c4ccc(NC(=O)Nc5cccc(C#N)c5)cc4)c3)nc12 [TCMDC-133192]	2.358%	
Nc1nccc(-c2ccc3c(-c4cccc(F)c4)cnc(N)c3c2)n1 [TCMDC-134545]	-1.877%	
O=C(Nc1ccccc1C(F)(F)F)Nc1nn(Cc2c(F)cccc2Cl)cc1Br [TCMDC-124365]	-20.4%	
CCc1cn2c3c(cc(C(=O)N[C@@H](Cc4ccccc4)[C@H](O)CNCc4cccc(C)c4)cc13)N(C)S(=O)(=O)CC2 [TCMDC-135923]	15.33%	
CN(c1ccc(NC(=O)Nc2cc(C(F)(F)F)ccc2F)cc1)c1ccnc(NCCN2CCOCC2)n1 [TCMDC-141590]	51.14%	

SMILES	% Inhibition	% Inhibition (% Inhibition)
CN1CCN(CCCN(Cc2ccc(-c3cccc(CNCc4ccc5c(c4)OCO5)c3)cc2)C(=O)NCCc2ccccc2)CC1 [TCMDC-140947]	67.47%	
COC(=O)c1cccc(OCCNC2CCN(C[C@H](O)c3ccnc4ccc(OC)cc34)CC2)c1 [TCMDC-140710]	-10.21%	
COc1cc2nc(N3CCN(c4cc(C)ccc4C)CC3)nc(N)c2cc1OC [TCMDC-125298]	-12.09%	
COc1cc(C2NCC3(CCOCC3)c3cc4c(cc32)OCCO4)cc(OC)c1OC (centres unmarked) [TCMDC-125743]	-20.6%	
CCCCC/C=C/C(=O)NC1CCC(CN2CCC(c3c[nH]c4ccccc34)CC2)CC1 (stereo not drawn) [TCMDC-139709]	109.3%	
O=C(Nc1cccc(CN2CCN(Cc3ccc(O)cc3)CC2)c1)c1cc2ccccc2s1 [TCMDC-134624]	6.138%	
CNC(=O)c1cnc(Nc2ccc(N3CCOCC3)cc2)nc1Nc1cccc(OC)c1 [TCMDC-141386]	-63.88%	
COc1cc(C)nc2ccc(NC(=O)Nc3ccc4nc(C)cc(OC)c4c3)cc12 [TCMDC-139138]	8.428%	
O=C(Nc1ccc(Cl)cc1)c1cccc(S(=O)(=O)NC2CCN(CC3CCCCC3)CC2)c1 [TCMDC-132807]	80.59%	
Cc1cc(N[C@@H](Cc2ccccc2)C(=O)NCCOc2ccccc2)nc(NCCc2ccc(F)cc2)n1 [TCMDC-134789]	64.78%	
CNC(=O)c1cc(Nc2nnc(-c3ccc(C)c(S(=O)(=O)NC4CCCCC4)c3)c3ccccc23)ccc1OC [TCMDC-125661]	-9.997%	
CCc1c(C(=O)NC2CCC(N3CCC(c4ccccc4C)CC3)CC2)[nH]c2ccc(Br)cc12 (centres unmarked) [TCMDC-133530]	-72.63%	
CCC(CC)NCc1c(O)ccc2c(CNC(CC)CC)c(O)ccc12 [TCMDC-137581]	-56.22%	
COc1ccc(-c2cccc(CNC3CCN(CC4Cn5c(=O)ccc6ccc(F)c4c65)CC3)c2)cc1 (centres unmarked) [TCMDC-134414]	-11.45%	
O=C(Nc1cccc(CN2CCN(C(=O)c3cccs3)CC2)c1)c1cccs1 [TCMDC-136329]	33.24%	
CN(C)c1nc2cc(-n3cnc4cc(-c5ccc(Cl)cc5)sc4c3=O)ccc2n1CCCN1CCCC1 [TCMDC-138922]	42.12%	
CCOC(=O)/C(=N\OC(C)(C)C(=O)NCc1ccc(O)c(O)c1)c1csc(NC(c2ccccc2)(c2ccccc2)c2ccccc2)n1 [TCMDC-132099]	-13.25%	
COc1ccc(Nc2nc(NN=Cc3cc(Br)c(O)cc3O)nc(Nc3ccc([N+](=O)[O-])cc3)n2)cc1 [TCMDC-124181]	28.04%	
Cc1nc(NCCCn2ccnc2)cc(-c2cncc(-c3ccc(OC(F)(F)F)cc3)c2)n1 [TCMDC-125423]	9.398%	
Fc1ccc2nc(-c3ccc(-c4ccc(CNCc5ccccc5)cc4)cc3)[nH]c2c1 [TCMDC-132706]	-8.739%	
CC1CN(Cc2ccc(-c3ccc(-c4nc5ccc(F)cc5[nH]4)s3)cc2)CC(C)O1 (centres unmarked) [TCMDC-133819]	9.471%	
O=C(NCCNc1noc(-c2sccc2Br)n1)c1ccc(Cl)cc1 [TCMDC-134182]	2.834%	
CC(=O)Nc1ccc(S(=O)(=O)N(Cc2cccc(Oc3ccccc3)c2)C2CCN(C/C=C(\C)CCC=C(C)C)CC2)cc1 [TCMDC-139619]	47.01%	

From paper PMC4552634, “A New Set of Chemical Starting Points with Plasmodium falciparum Transmission-Blocking Potential for Antimalarial Drug Discovery” (PLoS ONE, 2015)
